# Reference: paper PMC11006913
# Substitutions are numbered along the chain they refer to.
# Tests used:
# Assay in all cases: PBM; 200 nM protein, PBS
# Settings in all cases: dsDNA, one strand shown
# [1] = molecular target: T1, VENTX (Homo sapiens, UniProt O95231 78-163, R121Q)
# T1 sequence: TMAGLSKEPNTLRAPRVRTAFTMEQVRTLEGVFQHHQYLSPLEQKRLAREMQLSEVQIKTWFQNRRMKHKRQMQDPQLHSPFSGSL
# [2] = molecular target: T2, VENTX (Homo sapiens, UniProt O95231 78-163, Y115F)
# T2 sequence: T1 sequence with Y38F, Q44R
# [3] = molecular target: HOXB9 (Homo sapiens, UniProt P17482 171-250, T197M)
# Sequence of HOXB9 (Homo sapiens, UniProt P17482 171-250, T197M) (P17482 171-250 T197M): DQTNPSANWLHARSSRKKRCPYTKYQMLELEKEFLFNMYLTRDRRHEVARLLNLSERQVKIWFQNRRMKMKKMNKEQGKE
# [4] = molecular target: HOXC9 (Homo sapiens, UniProt P31274 178-260, K195R)
# Sequence of HOXC9 (Homo sapiens, UniProt P31274 178-260, K195R) (P31274 178-260 K195R): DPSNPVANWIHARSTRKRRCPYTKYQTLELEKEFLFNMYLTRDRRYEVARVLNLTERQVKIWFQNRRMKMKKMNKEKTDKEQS
# [5] = molecular target: HOXC10 (Homo sapiens, UniProt Q9NYD6 254-340)
# Sequence of HOXC10 (Homo sapiens, UniProt Q9NYD6 254-340) (Q9NYD6 254-340): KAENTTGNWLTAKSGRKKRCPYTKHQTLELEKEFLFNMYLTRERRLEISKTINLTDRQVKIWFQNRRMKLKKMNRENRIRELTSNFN
# [6] = molecular target: ALX4 (Homo sapiens, UniProt Q9H161 200-286, Q225E)
# Sequence of ALX4 (Homo sapiens, UniProt Q9H161 200-286, Q225E) (Q9H161 200-286 Q225E): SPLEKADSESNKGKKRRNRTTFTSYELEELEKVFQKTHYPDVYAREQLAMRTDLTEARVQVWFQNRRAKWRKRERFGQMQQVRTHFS
# [7] = molecular target: HOXB9 (Homo sapiens, UniProt P17482 171-250)
# Sequence of HOXB9 (Homo sapiens, UniProt P17482 171-250) (P17482 171-250): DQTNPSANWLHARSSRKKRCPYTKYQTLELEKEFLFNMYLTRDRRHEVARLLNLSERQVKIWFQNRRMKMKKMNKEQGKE
# [8] = molecular target: HOXC9 (Homo sapiens, UniProt P31274 178-260)
# Sequence of HOXC9 (Homo sapiens, UniProt P31274 178-260) (P31274 178-260): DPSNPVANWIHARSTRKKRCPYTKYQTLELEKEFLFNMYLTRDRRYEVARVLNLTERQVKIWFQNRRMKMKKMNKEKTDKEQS
# [9] = molecular target: HOXD13 (Homo sapiens, UniProt P35453 263-343, T313R)
# Sequence of HOXD13 (Homo sapiens, UniProt P35453 263-343, T313R) (P35453 263-343 T313R): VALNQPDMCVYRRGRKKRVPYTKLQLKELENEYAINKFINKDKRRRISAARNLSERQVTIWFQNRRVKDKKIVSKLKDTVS
# [10] = molecular target: HOXC9 (Homo sapiens, UniProt P31274 178-260, R193K)
# Sequence of HOXC9 (Homo sapiens, UniProt P31274 178-260, R193K) (P31274 178-260 R193K): as the sequence (P31274 178-260) above, with R16K counted along it
# [11] = molecular target: HOXD13 (Homo sapiens, UniProt P35453 263-343)
# Sequence of HOXD13 (Homo sapiens, UniProt P35453 263-343) (P35453 263-343): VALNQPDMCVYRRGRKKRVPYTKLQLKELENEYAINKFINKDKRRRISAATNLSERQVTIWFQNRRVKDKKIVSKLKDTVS
# [12] = molecular target: HOXC10 (Homo sapiens, UniProt Q9NYD6 254-340, K271E)
# Sequence of HOXC10 (Homo sapiens, UniProt Q9NYD6 254-340, K271E) (Q9NYD6 254-340 K271E): as the sequence (Q9NYD6 254-340) above, with K18E counted along it
# [13] = molecular target: HOXD13 (Homo sapiens, UniProt P35453 263-343, T313A)
# Sequence of HOXD13 (Homo sapiens, UniProt P35453 263-343, T313A) (P35453 263-343 T313A): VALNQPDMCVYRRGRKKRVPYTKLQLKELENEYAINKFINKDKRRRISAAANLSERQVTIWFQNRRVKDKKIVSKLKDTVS
# [14] = molecular target: HOXB9 (Homo sapiens, UniProt P17482 171-250, R186Q)
# Sequence of HOXB9 (Homo sapiens, UniProt P17482 171-250, R186Q) (P17482 171-250 R186Q): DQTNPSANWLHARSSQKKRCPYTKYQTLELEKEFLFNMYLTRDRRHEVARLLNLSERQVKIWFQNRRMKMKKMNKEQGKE
# [15] = molecular target: HOXC9 (Homo sapiens, UniProt P31274 178-260, R222W)
# Sequence of HOXC9 (Homo sapiens, UniProt P31274 178-260, R222W) (P31274 178-260 R222W): as the sequence (P31274 178-260) above, with R45W counted along it
# [16] = molecular target: HOXA7 (Homo sapiens, UniProt P31268 116-202)
# Sequence of HOXA7 (Homo sapiens, UniProt P31268 116-202) (P31268 116-202): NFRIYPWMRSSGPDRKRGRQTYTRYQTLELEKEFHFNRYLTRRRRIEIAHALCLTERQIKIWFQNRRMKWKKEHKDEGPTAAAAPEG
# [17] = molecular target: HOXB6 (Homo sapiens, UniProt P17509 132-218, K202E)
# Sequence of HOXB6 (Homo sapiens, UniProt P17509 132-218, K202E) (P17509 132-218 K202E): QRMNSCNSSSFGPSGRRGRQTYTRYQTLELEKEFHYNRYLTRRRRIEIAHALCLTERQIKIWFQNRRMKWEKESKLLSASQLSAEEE
# [18] = molecular target: HOXA7 (Homo sapiens, UniProt P31268 116-202, W177C)
# Sequence of HOXA7 (Homo sapiens, UniProt P31268 116-202, W177C) (P31268 116-202 W177C): as the sequence (P31268 116-202) above, with W62C counted along it
# [19] = molecular target: HOXB6 (Homo sapiens, UniProt P17509 132-218)
# Sequence of HOXB6 (Homo sapiens, UniProt P17509 132-218) (P17509 132-218): as the sequence (P17509 132-218 K202E) above, with E71K counted along it
# [20] = molecular target: ALX4 (Homo sapiens, UniProt Q9H161 200-286)
# Sequence of ALX4 (Homo sapiens, UniProt Q9H161 200-286) (Q9H161 200-286): as the sequence (Q9H161 200-286 Q225E) above, with E26Q counted along it
# [21] = molecular target: T3, PAX4 (Homo sapiens, UniProt O43316 9-242, R200K)
# T3 sequence: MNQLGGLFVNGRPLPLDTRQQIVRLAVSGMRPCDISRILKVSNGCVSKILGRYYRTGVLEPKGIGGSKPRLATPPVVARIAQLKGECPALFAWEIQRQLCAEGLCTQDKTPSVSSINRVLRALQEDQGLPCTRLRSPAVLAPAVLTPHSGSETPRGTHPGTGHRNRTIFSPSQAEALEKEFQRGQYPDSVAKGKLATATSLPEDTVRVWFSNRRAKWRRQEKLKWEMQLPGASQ
# [22] = molecular target: PRRX1 (Homo sapiens, UniProt P54821 80-166, F113S)
# Sequence of PRRX1 (Homo sapiens, UniProt P54821 80-166, F113S) (P54821 80-166 F113S): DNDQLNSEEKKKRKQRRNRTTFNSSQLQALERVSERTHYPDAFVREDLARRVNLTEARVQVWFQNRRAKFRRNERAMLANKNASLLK
# [23] = molecular target: T4, PAX4 (Homo sapiens, UniProt O43316 9-242)
# T4 sequence: T3 sequence with K192R
# [24] = molecular target: HOXA4 (Homo sapiens, UniProt Q00056 201-287, R217L)
# Sequence of HOXA4 (Homo sapiens, UniProt Q00056 201-287, R217L) (Q00056 201-287 R217L): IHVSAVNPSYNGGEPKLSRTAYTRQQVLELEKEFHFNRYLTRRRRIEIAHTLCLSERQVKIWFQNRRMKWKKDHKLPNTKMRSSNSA
# [25] = molecular target: HOXB4 (Homo sapiens, UniProt P17483 148-234, V174I)
# Sequence of HOXB4 (P17483 148-234 V174I): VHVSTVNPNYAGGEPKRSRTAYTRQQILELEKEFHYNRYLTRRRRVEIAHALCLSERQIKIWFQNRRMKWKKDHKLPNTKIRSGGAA
# [26] = molecular target: ALX1 (Homo sapiens, UniProt Q15699 118-204, L144V)
# Sequence of ALX1 (Homo sapiens, UniProt Q15699 118-204, L144V) (Q15699 118-204 L144V): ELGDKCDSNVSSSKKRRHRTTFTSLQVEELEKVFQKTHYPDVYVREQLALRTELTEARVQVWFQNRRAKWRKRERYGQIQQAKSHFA
# [27] = molecular target: ALX3 (Homo sapiens, UniProt O95076 139-225, N203Q)
# Sequence of ALX3 (Homo sapiens, UniProt O95076 139-225, N203Q) (O95076 139-225 N203Q): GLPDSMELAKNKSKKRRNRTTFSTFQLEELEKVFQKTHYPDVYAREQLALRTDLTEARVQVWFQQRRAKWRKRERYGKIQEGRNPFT
# [28] = molecular target: T5, PAX4 (Homo sapiens, UniProt O43316 9-242, R200Q)
# T5 sequence: T3 sequence with K192Q
# [29] = molecular target: SHOX (Homo sapiens, UniProt O15266 103-189, R173C)
# Sequence of SHOX (O15266 103-189 R173C): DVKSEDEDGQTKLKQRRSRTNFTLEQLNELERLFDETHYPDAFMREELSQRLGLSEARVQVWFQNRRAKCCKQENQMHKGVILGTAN
# [30] = molecular target: ALX1 (Homo sapiens, UniProt Q15699 118-204, L144R)
# Sequence of ALX1 (Homo sapiens, UniProt Q15699 118-204, L144R) (Q15699 118-204 L144R): as the sequence (Q15699 118-204 L144V) above, with V27R counted along it
# [31] = molecular target: T6, PAX4 (Homo sapiens, UniProt O43316 9-242, F177V)
# T6 sequence: T3 sequence with F169V, K192R
# [32] = molecular target: ALX3 (Homo sapiens, UniProt O95076 139-225)
# Sequence of ALX3 (Homo sapiens, UniProt O95076 139-225) (O95076 139-225): as the sequence (O95076 139-225 N203Q) above, with Q65N counted along it
# [33] = molecular target: T7, PAX4 (Homo sapiens, UniProt O43316 9-242, F177Y)
# T7 sequence: T3 sequence with F169Y, K192R
# [34] = molecular target: HESX1 (Homo sapiens, UniProt Q9UBX0 95-180, R109Q)
# Sequence of HESX1 (Homo sapiens, UniProt Q9UBX0 95-180, R109Q) (Q9UBX0 95-180 R109Q): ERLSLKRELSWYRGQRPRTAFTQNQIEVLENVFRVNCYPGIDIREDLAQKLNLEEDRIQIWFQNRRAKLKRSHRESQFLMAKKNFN
# [35] = molecular target: ALX3 (Homo sapiens, UniProt O95076 139-225, L168Q)
# Sequence of ALX3 (Homo sapiens, UniProt O95076 139-225, L168Q) (O95076 139-225 L168Q): as the sequence (O95076 139-225 N203Q) above, with L30Q, Q65N counted along it
# [36] = molecular target: HESX1 (Homo sapiens, UniProt Q9UBX0 95-180, P111T)
# Sequence of HESX1 (Homo sapiens, UniProt Q9UBX0 95-180, P111T) (Q9UBX0 95-180 P111T): as the sequence (Q9UBX0 95-180 R109Q) above, with Q15R, P17T counted along it
# [37] = molecular target: ALX3 (Homo sapiens, UniProt O95076 139-225, L168V)
# Sequence of ALX3 (Homo sapiens, UniProt O95076 139-225, L168V) (O95076 139-225 L168V): as the sequence (O95076 139-225 N203Q) above, with L30V, Q65N counted along it
# [38] = molecular target: HESX1 (Homo sapiens, UniProt Q9UBX0 95-180, F115L)
# Sequence of HESX1 (Homo sapiens, UniProt Q9UBX0 95-180, F115L) (Q9UBX0 95-180 F115L): as the sequence (Q9UBX0 95-180 R109Q) above, with Q15R, F21L counted along it
# [39] = molecular target: VAX1 (Homo sapiens, UniProt Q5SQQ9 86-172, T142I)
# Sequence of VAX1 (Q5SQQ9 86-172 T142I): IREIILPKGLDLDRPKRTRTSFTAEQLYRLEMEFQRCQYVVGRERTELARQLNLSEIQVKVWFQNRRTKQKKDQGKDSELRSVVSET
# [40] = molecular target: T8, PAX4 (Homo sapiens, UniProt O43316 9-242, R227W)
# T8 sequence: T3 sequence with K192R, R219W
# [41] = molecular target: HOXA4 (Homo sapiens, UniProt Q00056 201-287, W262F)
# Sequence of HOXA4 (Homo sapiens, UniProt Q00056 201-287, W262F) (Q00056 201-287 W262F): as the sequence (Q00056 201-287 R217L) above, with L17R, W62F counted along it
# [42] = molecular target: ALX3 (Homo sapiens, UniProt O95076 139-225, N203S)
# Sequence of ALX3 (Homo sapiens, UniProt O95076 139-225, N203S) (O95076 139-225 N203S): as the sequence (O95076 139-225 N203Q) above, with Q65S counted along it
# [43] = molecular target: PRRX1 (Homo sapiens, UniProt P54821 80-166)
# Sequence of PRRX1 (Homo sapiens, UniProt P54821 80-166) (P54821 80-166): as the sequence (P54821 80-166 F113S) above, with S34F counted along it
sequence,measurement,setting,value
AACCGATT,binding signal,[1],"10.1 upbm affinity estimate (log intensity, higher = more binding, comparable within an allelic series)"
same,binding signal,[2],"10.3 upbm affinity estimate (log intensity, higher = more binding, comparable within an allelic series)"
TAATAAAA,binding signal,[3],"10.1 upbm affinity estimate (log intensity, higher = more binding, comparable within an allelic series)"
same,binding signal,[4],"13.2 upbm affinity estimate (log intensity, higher = more binding, comparable within an allelic series)"
same,binding signal,[5],"13 upbm affinity estimate (log intensity, higher = more binding, comparable within an allelic series)"
same,binding signal,[6],"11.8 upbm affinity estimate (log intensity, higher = more binding, comparable within an allelic series)"
same,binding signal,[7],"12.6 upbm affinity estimate (log intensity, higher = more binding, comparable within an allelic series)"
same,binding signal,[8],"13.2 upbm affinity estimate (log intensity, higher = more binding, comparable within an allelic series)"
same,binding signal,[9],"11.1 upbm affinity estimate (log intensity, higher = more binding, comparable within an allelic series)"
same,binding signal,[10],"13.1 upbm affinity estimate (log intensity, higher = more binding, comparable within an allelic series)"
same,binding signal,[11],"12.1 upbm affinity estimate (log intensity, higher = more binding, comparable within an allelic series)"
same,binding signal,[12],"12.5 upbm affinity estimate (log intensity, higher = more binding, comparable within an allelic series)"
same,binding signal,[13],"12.1 upbm affinity estimate (log intensity, higher = more binding, comparable within an allelic series)"
same,binding signal,[14],"12.2 upbm affinity estimate (log intensity, higher = more binding, comparable within an allelic series)"
same,binding signal,[15],"11.7 upbm affinity estimate (log intensity, higher = more binding, comparable within an allelic series)"
GTAATAAA,binding signal,[3],"10.1 upbm affinity estimate (log intensity, higher = more binding, comparable within an allelic series)"
same,binding signal,[4],"13.2 upbm affinity estimate (log intensity, higher = more binding, comparable within an allelic series)"
same,binding signal,[16],"11.4 upbm affinity estimate (log intensity, higher = more binding, comparable within an allelic series)"
same,binding signal,[5],"13 upbm affinity estimate (log intensity, higher = more binding, comparable within an allelic series)"
same,binding signal,[17],"9.9 upbm affinity estimate (log intensity, higher = more binding, comparable within an allelic series)"
same,binding signal,[7],"12.6 upbm affinity estimate (log intensity, higher = more binding, comparable within an allelic series)"
same,binding signal,[8],"13.3 upbm affinity estimate (log intensity, higher = more binding, comparable within an allelic series)"
same,binding signal,[9],"11 upbm affinity estimate (log intensity, higher = more binding, comparable within an allelic series)"
same,binding signal,[10],"13.2 upbm affinity estimate (log intensity, higher = more binding, comparable within an allelic series)"
same,binding signal,[11],"12.1 upbm affinity estimate (log intensity, higher = more binding, comparable within an allelic series)"
same,binding signal,[12],"12.6 upbm affinity estimate (log intensity, higher = more binding, comparable within an allelic series)"
same,binding signal,[13],"11.9 upbm affinity estimate (log intensity, higher = more binding, comparable within an allelic series)"
same,binding signal,[14],"12.3 upbm affinity estimate (log intensity, higher = more binding, comparable within an allelic series)"
same,binding signal,[15],"11.4 upbm affinity estimate (log intensity, higher = more binding, comparable within an allelic series)"
same,binding signal,[18],"8.79 upbm affinity estimate (log intensity, higher = more binding, comparable within an allelic series)"
same,binding signal,[19],"11.8 upbm affinity estimate (log intensity, higher = more binding, comparable within an allelic series)"
ATTAATAA,binding signal,[3],"10.1 upbm affinity estimate (log intensity, higher = more binding, comparable within an allelic series)"
same,binding signal,[4],"12.6 upbm affinity estimate (log intensity, higher = more binding, comparable within an allelic series)"
same,binding signal,[16],"11.2 upbm affinity estimate (log intensity, higher = more binding, comparable within an allelic series)"
same,binding signal,[5],"12.2 upbm affinity estimate (log intensity, higher = more binding, comparable within an allelic series)"
same,binding signal,[20],"13.5 upbm affinity estimate (log intensity, higher = more binding, comparable within an allelic series)"
same,binding signal,[21],"11.7 upbm affinity estimate (log intensity, higher = more binding, comparable within an allelic series)"
same,binding signal,[22],"11.2 upbm affinity estimate (log intensity, higher = more binding, comparable within an allelic series)"
same,binding signal,[23],"12.1 upbm affinity estimate (log intensity, higher = more binding, comparable within an allelic series)"
same,binding signal,[17],"10.1 upbm affinity estimate (log intensity, higher = more binding, comparable within an allelic series)"
same,binding signal,[6],"12.8 upbm affinity estimate (log intensity, higher = more binding, comparable within an allelic series)"
same,binding signal,[24],"12 upbm affinity estimate (log intensity, higher = more binding, comparable within an allelic series)"
same,binding signal,[25],"13.6 upbm affinity estimate (log intensity, higher = more binding, comparable within an allelic series)"
same,binding signal,[26],"11.4 upbm affinity estimate (log intensity, higher = more binding, comparable within an allelic series)"
same,binding signal,[27],"8.66 upbm affinity estimate (log intensity, higher = more binding, comparable within an allelic series)"
same,binding signal,[9],"10.8 upbm affinity estimate (log intensity, higher = more binding, comparable within an allelic series)"
same,binding signal,[28],"11.9 upbm affinity estimate (log intensity, higher = more binding, comparable within an allelic series)"
same,binding signal,[29],"9.26 upbm affinity estimate (log intensity, higher = more binding, comparable within an allelic series)"
same,binding signal,[10],"12.5 upbm affinity estimate (log intensity, higher = more binding, comparable within an allelic series)"
same,binding signal,[30],"11.2 upbm affinity estimate (log intensity, higher = more binding, comparable within an allelic series)"
same,binding signal,[31],"10.7 upbm affinity estimate (log intensity, higher = more binding, comparable within an allelic series)"
same,binding signal,[12],"11.8 upbm affinity estimate (log intensity, higher = more binding, comparable within an allelic series)"
same,binding signal,[32],"12.2 upbm affinity estimate (log intensity, higher = more binding, comparable within an allelic series)"
same,binding signal,[33],"11 upbm affinity estimate (log intensity, higher = more binding, comparable within an allelic series)"
same,binding signal,[34],"8.97 upbm affinity estimate (log intensity, higher = more binding, comparable within an allelic series)"
same,binding signal,[35],"10.2 upbm affinity estimate (log intensity, higher = more binding, comparable within an allelic series)"
same,binding signal,[36],"10.2 upbm affinity estimate (log intensity, higher = more binding, comparable within an allelic series)"
same,binding signal,[14],"11.4 upbm affinity estimate (log intensity, higher = more binding, comparable within an allelic series)"
same,binding signal,[15],"11.2 upbm affinity estimate (log intensity, higher = more binding, comparable within an allelic series)"
same,binding signal,[37],"9.99 upbm affinity estimate (log intensity, higher = more binding, comparable within an allelic series)"
same,binding signal,[38],"8.16 upbm affinity estimate (log intensity, higher = more binding, comparable within an allelic series)"
same,binding signal,[39],"12.3 upbm affinity estimate (log intensity, higher = more binding, comparable within an allelic series)"
same,binding signal,[40],"11 upbm affinity estimate (log intensity, higher = more binding, comparable within an allelic series)"
same,binding signal,[18],"9.01 upbm affinity estimate (log intensity, higher = more binding, comparable within an allelic series)"
same,binding signal,[41],"11.4 upbm affinity estimate (log intensity, higher = more binding, comparable within an allelic series)"
same,binding signal,[42],"8.71 upbm affinity estimate (log intensity, higher = more binding, comparable within an allelic series)"
same,binding signal,[43],"13.2 upbm affinity estimate (log intensity, higher = more binding, comparable within an allelic series)"
same,binding signal,[19],"11.7 upbm affinity estimate (log intensity, higher = more binding, comparable within an allelic series)"
